Where a name gives a salt, the structure may show the parent alone.
What follows are compounds tested on Danio rerio larvae (5 dpf) (assay: combined upward orientation toward moving lines (periods 7-14) minus DMSO control (percentage points); higher = more orientation with moving lines than DMSO larvae). Conditions: 10 µM; exposure time: 3 h pre-incubation + 3 h imaging.
Experimental: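 Wild-type 5 dpf zebrafish larvae (n=48 per drug, 96-well plates, 28.5 °C) were exposed to Tocris FDA-approved library compounds at 10 µM (0.1% DMSO) for 3 h before and 3 h during imaging. Images were taken every 6 s during visual (moving coloured lines) and acoustic stimuli, and larvae were tracked with the DeepLabCut-based Z-LaP Tracker. Each behavioural measure is the treated-group mean minus the DMSO vehicle control mean (n=844), in percentage points. This mapping covers compounds with 4-character plate codes.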

| Compound | combined upward orientation toward moving lines |
| --- | --- |
| Nc1nc(NC2CC2)c2ncn([C@H]3C=C[C@@H](CO)C3)c2n1 [Abacavir hemisulfate] | -1.52 |
| CNC(=O)c1ccccc1Sc1ccc2c(/C=C/c3ccccn3)n[nH]c2c1 [Axitinib] | 4.21 |
| Nc1cc(N2CCCCC2)nc(N)[n+]1[O-] [Minoxidil] | -2.16 |
| CCCc1nc(C(C)(C)O)c(C(=O)O)n1Cc1ccc(-c2ccccc2-c2nnn[nH]2)cc1 [Olmesartan] | -6.03 |
| Cc1nc(-c2ccc(OCC(C)C)c(C#N)c2)sc1C(=O)O [Febuxostat] | -3.47 |
| Nc1nc2[nH]cc(CCc3ccc(C(=O)N[C@@H](CCC(=O)O)C(=O)O)cc3)c2c(=O)[nH]1 [Pemetrexed] | -1.85 |
| CCCCCCCCc1ccc(CCC(N)(CO)CO)cc1 | -8.46 |
| CC#C[C@]1(O)CC[C@H]2[C@@H]3CCC4=CC(=O)CCC4=C3[C@@H](c3ccc(N(C)C)cc3)C[C@@]21C [Mifepristone] | 2.94 |
| CCC(C)(C)C(=O)O[C@H]1C[C@@H](C)C=C2C=C[C@H](C)[C@H](CC[C@@H]3C[C@@H](O)CC(=O)O3)[C@H]21 [Simvastatin] | -3.05 |
| CCOC(=O)C1=C(C)NC(C)=C(C(=O)OC)C1c1cccc(Cl)c1Cl (stereo not given) [Felodipine] | -3.05 |
| CCOC(=O)C1=C(COCCN)NC(C)=C(C(=O)OC)C1c1ccccc1Cl (stereo not given) [Amlodipine besylate] | 0.386 |
| CCCCc1nc(Cl)c(CO)n1Cc1ccc(-c2ccccc2-c2nnn[nH]2)cc1 [Losartan potassium] | -9.02 |
| COc1cc2nc(N3CCN(C(=O)C4COc5ccccc5O4)CC3)nc(N)c2cc1OC (stereo not given) [Doxazosin mesylate] | -11.6 |
| CN(CCOc1ccc(NS(C)(=O)=O)cc1)CCc1ccc(NS(C)(=O)=O)cc1 [Dofetilide] | -4.9 |
| Nc1ccn([C@@H]2O[C@H](CO)[C@@H](O)C2(F)F)c(=O)n1 [Gemcitabine hydrochloride] | 5.82 |
| CCc1ccc(CCOc2ccc(CC3SC(=O)NC3=O)cc2)nc1 (stereo not given) [Pioglitazone hydrochloride] | -3.8 |
| CCCN(CCc1cccs1)[C@H]1CCc2c(O)cccc2C1 [Rotigotine hydrochloride] | -7.46 |
| COC(c1ccccc1)(c1ccccc1)[C@H](Oc1nc(C)cc(C)n1)C(=O)O [Ambrisentan] | -0.152 |
| CC(C)(C#N)c1cc(Cn2cncn2)cc(C(C)(C)C#N)c1 [Anastrozole] | -0.152 |
| CC(C)CN(C[C@@H](O)[C@H](Cc1ccccc1)NC(=O)O[C@H]1CO[C@H]2OCC[C@H]21)S(=O)(=O)c1ccc(N)cc1 [Darunavir] | 0.247 |

| Compound | combined upward orientation toward moving lines |
| --- | --- |
| Cc1cccc(C)c1OCC(C)N (stereo not given) [Mexiletine hydrochloride] | -1.93 |
| Nc1ncn([C@@H]2O[C@H](CO)[C@@H](O)[C@H]2O)c(=O)n1 [5-Azacytidine] | 2.4 |
| Clc1ccc(COC(Cn2ccnc2)c2ccc(Cl)cc2Cl)c(Cl)c1 (stereo not given) [Miconazole nitrate] | -3.31 |
| CC(C)N(CCCCOCC(=O)NS(C)(=O)=O)c1cnc(-c2ccccc2)c(-c2ccccc2)n1 [Selexipag] | -4.38 |
| COc1c(C)c2c(c(O)c1C/C=C(\C)CCC(=O)OCCN1CCOCC1)C(=O)OC2 [Mycophenolate mofetil] | 4.45 |
| CC(=O)NC[C@H]1CN(c2ccc(N3CCOCC3)c(F)c2)C(=O)O1 [Linezolid] | 0.95 |
| COc1cc2nc(N3CCN(C(=O)c4ccco4)CC3)nc(N)c2cc1OC [Prazosin hydrochloride] | -10.6 |
| CCCc1nc2c(C)cc(-c3nc4ccccc4n3C)cc2n1Cc1ccc(-c2ccccc2C(=O)O)cc1 [Telmisartan] | -1.92 |
| CC(=O)S[C@@H]1CC2=CC(=O)CC[C@]2(C)[C@H]2CC[C@@]3(C)[C@@H](CC[C@@]34CCC(=O)O4)[C@H]12 [Spironolactone] | -2.59 |
| C=CC(=O)N1CCC[C@@H](n2nc(-c3ccc(Oc4ccccc4)cc3)c3c(N)ncnc32)C1 [Ibrutinib] | -3.41 |
| CN1CCN2c3ncccc3Cc3ccccc3C2C1 (stereo not given) [Mirtazapine] | -11.4 |
| Cc1nc(Nc2ncc(C(=O)Nc3c(C)cccc3Cl)s2)cc(N2CCN(CCO)CC2)n1 [Dasatinib] | -11 |
| CS(=O)(=O)CCNCc1ccc(-c2ccc3ncnc(Nc4ccc(OCc5cccc(F)c5)c(Cl)c4)c3c2)o1 [Lapatinib] | 1.75 |
| CC(C)C(=O)OCC(=O)[C@@]12O[C@H](C3CCCCC3)O[C@@H]1C[C@H]1[C@@H]3CCC4=CC(=O)C=C[C@]4(C)[C@H]3[C@@H](O)C[C@@]12C [Ciclesonide] | -8.95 |
| O=C(NCC1CCCCN1)c1cc(OCC(F)(F)F)ccc1OCC(F)(F)F (stereo not given) [Flecainide acetate] | -3.7 |
| CC(C)n1c(/C=C/C(O)CC(O)CC(=O)O)c(-c2ccc(F)cc2)c2ccccc21 (stereo not given) [Fluvastatin sodium] | 1.58 |
| Nc1nc(F)nc2c1ncn2[C@@H]1O[C@H](CO)[C@@H](O)[C@@H]1O [Fludarabine] | -6.81 |
| CC[C@H](C)C(=O)O[C@H]1C[C@@H](C)C=C2C=C[C@H](C)[C@H](CC[C@@H]3C[C@@H](O)CC(=O)O3)[C@H]21 [Lovastatin] | -3.5 |
| Cc1cccc(CN2CCN(C(c3ccccc3)c3ccc(Cl)cc3)CC2)c1 (stereo not given) [Meclizine dihydrochloride] | -2.56 |
| CC1CNc2c(cccc2S(=O)(=O)N[C@@H](CCCNC(=N)N)C(=O)N2CC[C@@H](C)C[C@@H]2C(=O)O)C1 (stereo not given in full) [Argatroban] | 0.479 |
